Test results from PubChem BioAssay.
Active and inactive are the calls of the source.

Experiments:
[1] = tested on: PRMT1 (protein arginine N-methyltransferase 1); assay: small molecules binding arginine methyltransferase PRMT1 – biochemical, small-molecule microarray, 635 nm fluorescence, primary screen (AID 1088); conditions: higher = more signal;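 further: binding of Prmt1 protein to compounds spotted on small-molecule microarray slides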
[2] = growth effects on S. cerevisiae YJM789 – YJM789 clinical isolate, OD600, 24 h, basal, primary screen (AID 1089); conditions: higher = more signal, called active from +8 up or from −8 down;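 further: growth of clinical yeast isolate S. cerevisiae YJM 789 seeded 1000 cells per well; test concentration not given here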
[3] = S. pombe growth modifiers, basal conditions – strain 972, OD600, 24 h, no modulator, primary screen (AID 1090);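 further: basal condition with compound alone and no growth modifier present; test concentration not given here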; conditions: S. pombe 972 growth, higher = more signal, called active from +8 up or from −8 down
[4] = budding yeast growth modifiers under rapamycin – strain BY4716, OD600, 96 h, primary screen (AID 1091); further: test concentration not given here; conditions: S. cerevisiae BY4716 + rapamycin, higher = more signal, called active from +8 up or from −8 down
[5] = target: Torsin-1A-interacting protein 2 (Homo sapiens) (UniProt Q8NFQ8); assay: small molecules binding lysate-expressed LULL1 – cell lysate, human LULL1 lysate, 635/667 nm fluorescence, primary screen (AID 1092); conditions: small-molecule microarray, hLULL1 lysate binding, 635 nm fluorescence; higher = more signal;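 further: probe is lysate of COS7 cells overexpressing human LULL1; score merges per-feature 667 nm fluorescence with signal-to-noise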
[6] = optical density change of DRC41 E. coli – strain DRC41, OD650, 24 h, E. coli filamentation project, primary screen (AID 1093);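 further: MC1000 strain lacking acrAB efflux and sulA so SOS filamentation is blocked; test concentration not given here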; conditions: E. coli DRC41 growth, higher = more signal, called active from +8 up or from −8 down
[7] = probe aLefty2 binding to arrayed compounds – biochemical, biotinylated probe, 635/667 nm fluorescence, primary screen (AID 1094); conditions: small-molecule microarray, higher = more signal;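 further: score merges spot fluorescence near 667 nm with spot signal-to-noise ratio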
[8] = tested on: Noggin (protein binding on small-molecule microarray); assay: small molecules binding Noggin protein – biochemical, 635/667 nm fluorescence, primary screen (AID 1095); conditions: 635 nm fluorescence, higher = more signal;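 further: score merges 667 nm feature fluorescence with signal to noise over triplicate slides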
[9] = target: Neurogenic locus notch homolog protein 3 (Homo sapiens) (UniProt Q9UM47); assay: small molecules binding NOTCH3 protein – biochemical, 635/667 nm fluorescence, primary screen (AID 1096); conditions: small-molecule microarray, 635 nm fluorescence, higher = more signal
[10] = probe aEGFR binding to arrayed compounds – biochemical, biotinylated probe, 635/667 nm fluorescence, primary screen (AID 1097); conditions: small-molecule microarray, higher = more signal;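 further: probe is a biotinylated anti-EGFR antibody binding compounds printed on slides; score combines fluorescence near 667 nm and signal to noise of each spot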
[11] = tested on: Plasmodium falciparum Sir2 (PF13_0152, Sir2A); assay: Plasmodium falciparum Sir2A binding compounds – biochemical, small-molecule microarray, 635 nm fluorescence, primary screen (AID 1098); conditions: fluorescence 635 nm, higher = more signal;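 further: score merges spot fluorescence intensity with its signal-to-noise ratio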
[12] = probe aDKK1 binding to arrayed compounds – biochemical, biotinylated probe, 635/667 nm fluorescence, primary screen (AID 1099); conditions: small-molecule microarray, higher = more signal;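 further: score merges 667nm spot fluorescence with signal to noise across triplicate slides; reference of the scale not given here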
[13] = probe aCHRDL2 binding to arrayed compounds – biochemical, biotinylated probe, 635/667 nm fluorescence, primary screen (AID 1100); conditions: small-molecule microarray, higher = more signal
[14] = change in splice reporter luminescence, either direction, cell-based, HEK293, spliceosome inhibition project, primary screen (AID 1101); conditions: HEK293 splicing luciferase reporter, 24 h, higher = more signal, called active from +8 up or from −8 down;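 further: HEK293 cells carrying a splicing-competent luciferase reporter gene; test concentration not given here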
[15] = target: Fibroblast growth factor 10 (Homo sapiens) (UniProt O15520); assay: compounds binding fibroblast growth factor 10 – biochemical, small-molecule microarray, 635 nm fluorescence, primary screen (AID 1102); conditions: FGF10 binding, fluorescence 635 nm, higher = more signal
[16] = tested on: glycogen synthase kinase-3 (GSK3A per assay name; protocol says GSK3B); assay: compounds binding glycogen synthase kinase-3 – biochemical, small-molecule microarray, 635 nm fluorescence, GSK3A, primary screen (AID 1103); conditions: fluorescence 635 nm, higher = more signal; further: the record names both GSK3A and GSK3B
[17] = target: Epidermal growth factor receptor (Homo sapiens) (UniProt P00533); assay: compounds binding epidermal growth factor receptor – biochemical, small-molecule microarray, 635 nm fluorescence, primary screen (AID 1104); conditions: EGFR binding, higher = more signal;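 further: score merges 667 nm emission intensity with spot signal to noise over triplicate slides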
[18] = target: Follistatin-related protein 3 (Homo sapiens) (UniProt O95633); assay: compounds binding follistatin-related protein 3 – biochemical, small-molecule microarray, 635 nm fluorescence, primary screen (AID 1105); conditions: FSTL3 binding, higher = more signal;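 further: score merges emission near 667 nm and signal to noise per printed spot across three slides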
[19] = target: Dickkopf-related protein 1 (Homo sapiens) (UniProt O94907); assay: small molecules binding DKK1 protein – biochemical, small-molecule microarray, 635 nm fluorescence scan, primary screen (AID 1106); conditions: higher = more signal;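 further: score merges emission near 667 nm with signal to noise over three replicate slides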
[20] = tested on: Inhibin beta A chain (activin A); assay: small molecules binding activin A – biochemical, small-molecule microarray, 635 nm fluorescence scan, primary screen (AID 1107); conditions: INHBA, higher = more signal;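 further: mouse activin A protein probed at 4.33 µg/mL on printed slides; score merges bound-protein fluorescence near 667 nm with spot signal-to-noise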

Sequence of Epidermal growth factor receptor (Homo sapiens) (P00533 whole entry, looked up): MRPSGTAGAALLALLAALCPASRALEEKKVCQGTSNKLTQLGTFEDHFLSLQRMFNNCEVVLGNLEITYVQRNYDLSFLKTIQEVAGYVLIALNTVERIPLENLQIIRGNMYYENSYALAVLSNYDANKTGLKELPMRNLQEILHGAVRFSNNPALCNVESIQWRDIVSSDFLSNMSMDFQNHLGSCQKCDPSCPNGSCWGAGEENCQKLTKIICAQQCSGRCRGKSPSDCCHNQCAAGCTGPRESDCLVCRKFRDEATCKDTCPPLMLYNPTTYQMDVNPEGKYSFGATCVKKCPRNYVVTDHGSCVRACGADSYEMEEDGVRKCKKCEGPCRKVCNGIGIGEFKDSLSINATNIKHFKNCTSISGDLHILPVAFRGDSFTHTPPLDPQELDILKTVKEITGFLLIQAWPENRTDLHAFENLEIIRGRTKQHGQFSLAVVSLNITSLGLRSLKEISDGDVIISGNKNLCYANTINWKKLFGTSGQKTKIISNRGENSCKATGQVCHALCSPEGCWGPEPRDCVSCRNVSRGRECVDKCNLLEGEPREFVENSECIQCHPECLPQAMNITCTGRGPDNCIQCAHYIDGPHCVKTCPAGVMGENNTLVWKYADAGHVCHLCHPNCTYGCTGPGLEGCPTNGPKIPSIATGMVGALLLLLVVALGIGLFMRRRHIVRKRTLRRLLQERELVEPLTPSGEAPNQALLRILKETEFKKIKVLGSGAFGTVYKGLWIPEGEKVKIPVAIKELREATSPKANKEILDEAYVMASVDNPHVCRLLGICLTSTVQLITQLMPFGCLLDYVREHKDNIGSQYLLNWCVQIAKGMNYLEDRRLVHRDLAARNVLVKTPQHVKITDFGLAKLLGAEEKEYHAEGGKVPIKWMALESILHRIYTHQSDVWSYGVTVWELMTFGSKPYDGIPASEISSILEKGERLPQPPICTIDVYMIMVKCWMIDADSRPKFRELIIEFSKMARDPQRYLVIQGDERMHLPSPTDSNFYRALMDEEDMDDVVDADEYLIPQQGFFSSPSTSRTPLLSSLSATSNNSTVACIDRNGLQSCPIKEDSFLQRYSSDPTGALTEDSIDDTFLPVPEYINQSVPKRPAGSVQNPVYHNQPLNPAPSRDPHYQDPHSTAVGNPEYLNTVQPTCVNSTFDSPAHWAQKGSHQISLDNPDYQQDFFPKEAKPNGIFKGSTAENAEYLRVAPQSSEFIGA
Sequence of Neurogenic locus notch homolog protein 3 (Homo sapiens) (Q9UM47 whole entry, looked up): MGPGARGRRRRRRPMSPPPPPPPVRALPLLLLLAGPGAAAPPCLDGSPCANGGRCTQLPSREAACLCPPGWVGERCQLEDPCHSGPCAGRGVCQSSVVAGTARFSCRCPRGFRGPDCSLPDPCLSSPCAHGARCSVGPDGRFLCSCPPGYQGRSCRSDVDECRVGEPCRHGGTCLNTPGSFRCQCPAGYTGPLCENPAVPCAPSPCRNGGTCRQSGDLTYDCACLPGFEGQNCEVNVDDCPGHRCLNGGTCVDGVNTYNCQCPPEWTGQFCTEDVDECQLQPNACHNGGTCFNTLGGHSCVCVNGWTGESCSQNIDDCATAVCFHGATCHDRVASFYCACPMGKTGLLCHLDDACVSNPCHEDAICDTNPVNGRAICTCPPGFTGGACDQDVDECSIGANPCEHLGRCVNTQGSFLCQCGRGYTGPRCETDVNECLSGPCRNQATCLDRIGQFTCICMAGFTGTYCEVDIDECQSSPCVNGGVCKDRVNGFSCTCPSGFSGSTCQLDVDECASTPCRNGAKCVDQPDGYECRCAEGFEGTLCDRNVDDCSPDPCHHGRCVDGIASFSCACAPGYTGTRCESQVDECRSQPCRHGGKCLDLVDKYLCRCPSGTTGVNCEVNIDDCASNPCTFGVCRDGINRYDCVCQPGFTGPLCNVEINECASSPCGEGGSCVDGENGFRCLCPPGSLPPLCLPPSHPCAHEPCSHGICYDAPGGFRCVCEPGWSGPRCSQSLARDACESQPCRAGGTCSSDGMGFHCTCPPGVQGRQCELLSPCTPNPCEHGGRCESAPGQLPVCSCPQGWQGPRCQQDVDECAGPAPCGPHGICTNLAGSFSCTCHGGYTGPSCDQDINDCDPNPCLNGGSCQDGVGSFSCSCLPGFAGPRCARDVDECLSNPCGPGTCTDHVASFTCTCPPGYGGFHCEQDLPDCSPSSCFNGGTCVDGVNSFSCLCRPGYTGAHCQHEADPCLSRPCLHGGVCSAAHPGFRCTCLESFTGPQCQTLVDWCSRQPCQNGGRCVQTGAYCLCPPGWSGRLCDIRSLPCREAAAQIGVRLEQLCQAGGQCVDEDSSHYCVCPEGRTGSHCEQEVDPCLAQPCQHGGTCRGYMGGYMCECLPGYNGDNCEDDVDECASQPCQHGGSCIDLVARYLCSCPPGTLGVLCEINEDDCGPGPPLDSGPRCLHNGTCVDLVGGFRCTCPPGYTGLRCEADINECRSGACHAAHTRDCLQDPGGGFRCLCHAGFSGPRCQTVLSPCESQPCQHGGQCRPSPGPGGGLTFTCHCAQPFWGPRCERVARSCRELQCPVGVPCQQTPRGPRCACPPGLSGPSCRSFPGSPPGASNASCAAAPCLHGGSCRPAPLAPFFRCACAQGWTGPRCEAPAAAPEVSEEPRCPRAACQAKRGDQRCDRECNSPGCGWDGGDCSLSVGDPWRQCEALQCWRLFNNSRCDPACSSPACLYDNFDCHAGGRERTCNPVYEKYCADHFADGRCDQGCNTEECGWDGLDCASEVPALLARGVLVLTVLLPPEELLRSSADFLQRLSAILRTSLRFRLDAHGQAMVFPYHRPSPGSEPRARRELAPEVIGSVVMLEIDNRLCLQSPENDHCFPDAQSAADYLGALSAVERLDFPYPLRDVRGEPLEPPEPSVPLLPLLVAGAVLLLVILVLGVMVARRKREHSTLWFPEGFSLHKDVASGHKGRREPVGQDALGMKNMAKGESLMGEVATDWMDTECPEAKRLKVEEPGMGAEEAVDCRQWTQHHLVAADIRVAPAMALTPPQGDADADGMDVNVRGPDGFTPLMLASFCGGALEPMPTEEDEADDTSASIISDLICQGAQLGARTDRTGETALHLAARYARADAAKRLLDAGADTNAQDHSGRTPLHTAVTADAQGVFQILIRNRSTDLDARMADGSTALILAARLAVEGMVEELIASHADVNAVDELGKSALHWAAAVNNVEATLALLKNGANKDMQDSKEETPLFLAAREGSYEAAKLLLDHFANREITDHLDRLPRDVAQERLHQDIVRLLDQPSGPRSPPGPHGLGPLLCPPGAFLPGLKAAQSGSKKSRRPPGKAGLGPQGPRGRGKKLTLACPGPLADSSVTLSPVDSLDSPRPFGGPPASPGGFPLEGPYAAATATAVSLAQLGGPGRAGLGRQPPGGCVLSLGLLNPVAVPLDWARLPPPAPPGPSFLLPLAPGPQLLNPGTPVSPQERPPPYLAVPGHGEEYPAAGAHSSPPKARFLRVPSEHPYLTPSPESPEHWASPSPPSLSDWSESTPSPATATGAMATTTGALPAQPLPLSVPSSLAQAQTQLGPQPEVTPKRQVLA
Sequence of Fibroblast growth factor 10 (Homo sapiens) (O15520 whole entry, looked up): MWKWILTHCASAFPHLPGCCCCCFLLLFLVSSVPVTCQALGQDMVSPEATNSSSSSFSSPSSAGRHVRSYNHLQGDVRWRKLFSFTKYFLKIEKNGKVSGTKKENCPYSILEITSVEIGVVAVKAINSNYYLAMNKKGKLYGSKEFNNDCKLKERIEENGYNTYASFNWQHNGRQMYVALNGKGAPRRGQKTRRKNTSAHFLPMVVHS
Sequence of Torsin-1A-interacting protein 2 (Homo sapiens) (Q8NFQ8 whole entry, looked up): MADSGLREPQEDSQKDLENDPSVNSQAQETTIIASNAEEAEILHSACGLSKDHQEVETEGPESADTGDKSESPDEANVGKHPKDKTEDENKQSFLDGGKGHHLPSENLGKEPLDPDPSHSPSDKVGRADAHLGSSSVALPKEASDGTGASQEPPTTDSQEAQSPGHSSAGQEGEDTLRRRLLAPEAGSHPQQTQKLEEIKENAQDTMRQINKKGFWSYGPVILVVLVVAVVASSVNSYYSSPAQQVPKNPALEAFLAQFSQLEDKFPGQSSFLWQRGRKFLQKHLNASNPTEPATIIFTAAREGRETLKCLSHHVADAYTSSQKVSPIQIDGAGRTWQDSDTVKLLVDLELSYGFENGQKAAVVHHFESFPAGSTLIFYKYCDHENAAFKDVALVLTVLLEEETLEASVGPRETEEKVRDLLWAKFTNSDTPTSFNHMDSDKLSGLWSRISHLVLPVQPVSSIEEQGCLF
Sequence of Dickkopf-related protein 1 (Homo sapiens) (O94907 whole entry, looked up): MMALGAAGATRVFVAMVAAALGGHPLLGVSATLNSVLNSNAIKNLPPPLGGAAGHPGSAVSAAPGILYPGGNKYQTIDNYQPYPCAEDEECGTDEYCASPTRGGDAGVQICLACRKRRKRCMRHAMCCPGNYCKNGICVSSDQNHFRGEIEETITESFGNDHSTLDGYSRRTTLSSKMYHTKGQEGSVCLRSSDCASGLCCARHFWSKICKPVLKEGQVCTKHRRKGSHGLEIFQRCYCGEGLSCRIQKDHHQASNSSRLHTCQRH
Sequence of Follistatin-related protein 3 (Homo sapiens) (O95633 whole entry, looked up): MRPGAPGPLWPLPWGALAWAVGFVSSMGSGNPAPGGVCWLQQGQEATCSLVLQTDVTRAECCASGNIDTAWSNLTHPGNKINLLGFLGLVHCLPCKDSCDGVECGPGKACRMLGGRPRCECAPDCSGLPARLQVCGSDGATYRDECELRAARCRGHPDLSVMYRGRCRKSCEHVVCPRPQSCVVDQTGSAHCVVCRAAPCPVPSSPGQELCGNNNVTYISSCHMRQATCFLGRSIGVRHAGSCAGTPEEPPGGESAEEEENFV

C=C(/C(=C/C[C@H](OC(=O)c1ccncc1)c1ccc(OCCO)cc1)c1cnc2ccccc2c1)C(C)C
composite z-score [1]: 1.55 | z-score [2]: -0.442 (inactive) | z-score [3]: -1.82 (inactive) | z-score [4]: 0.706 (inactive) | composite z-score [5]: 1.12 | z-score [6]: -0.13 (inactive) | composite z-score [7]: -0.0985 | composite z-score [8]: 1.48 | composite z-score [9]: 1.03 | composite z-score [10]: -0.0251 | composite z-score [11]: 0.933 | composite z-score [12]: -0.196 | composite z-score [13]: -0.163 | z-score [14]: 0.215 (inactive) | composite z-score [15]: 1.61 | composite z-score [16]: 1.07 | composite z-score [17]: 1.07 | composite z-score [18]: 1.38 | composite z-score [19]: 0.856 | composite z-score [20]: 1.7

CC(=O)O[C@H]1C2=C(C(=O)[C@@H]3O[C@@H]31)[C@H]1C(C)O[C@@H]2[C@@]23C(=O)[C@@H]4O[C@@H]4[C@@H](O)C2=CO[C@H](C)[C@@H]13 (stereo not given in full)
composite z-score [1]: 0.417 | z-score [2]: 0.014 (inactive) | z-score [3]: -0.361 (inactive) | z-score [4]: 0.465 (inactive) | composite z-score [5]: -0.0273 | z-score [6]: 0.16 (inactive) | composite z-score [7]: -0.265 | composite z-score [8]: -0.0408 | composite z-score [9]: 0.0275 | composite z-score [10]: -0.0671 | composite z-score [11]: 0.452 | composite z-score [12]: -0.475 | composite z-score [13]: -0.62 | z-score [14]: 0.15 (inactive) | composite z-score [15]: 0.374 | composite z-score [16]: -0.0186 | composite z-score [17]: 0.197 | composite z-score [18]: -0.0861 | composite z-score [19]: 0.326 | composite z-score [20]: 0.702

CCOC(=O)CCN1C(=O)[C@H]2[C@H]3[C@H](O)[C@H](O)CC(=NOC[C@@H](O)COCc4ccco4)[C@@H]3CC[C@H]2C1=O
composite z-score [1]: 0.163 | z-score [2]: 0.133 (inactive) | z-score [3]: -0.226 (inactive) | z-score [4]: -0.0839 (inactive) | composite z-score [5]: 0.545 | z-score [6]: 0.383 (inactive) | composite z-score [7]: 0.0814 | composite z-score [8]: -0.298 | composite z-score [9]: -0.62 | composite z-score [10]: -0.0764 | composite z-score [11]: 0.0645 | composite z-score [12]: 0.587 | composite z-score [13]: 0.437 | z-score [14]: 0.395 (inactive) | composite z-score [15]: -0.133 | composite z-score [16]: -0.412 | composite z-score [17]: -0.0138 | composite z-score [18]: -0.295 | composite z-score [19]: -0.144 | composite z-score [20]: 0.383

O=C1O[C@@H](c2ccccc2)[C@@H](c2ccccc2)N2[C@@H](c3ccc(OCCO)cc3)[C@]3(C(=O)Nc4ccccc43)[C@@H](C(=O)N3CCN(c4ncccn4)CC3)[C@H]12
composite z-score [1]: 1.53 | z-score [2]: 1.94 (inactive) | z-score [3]: 1.4 (inactive) | z-score [4]: 4.77 (inactive) | composite z-score [5]: 2.97 | z-score [6]: 0.856 (inactive) | composite z-score [7]: 1.04 | composite z-score [8]: 0.952 | composite z-score [9]: 1.1 | composite z-score [10]: 0.0679 | composite z-score [11]: 1.4 | composite z-score [12]: 0.556 | composite z-score [13]: -0.0223 | z-score [14]: -0.0125 (inactive) | composite z-score [15]: 0.69 | composite z-score [16]: 1.22 | composite z-score [17]: 0.774 | composite z-score [18]: 1.23 | composite z-score [19]: 0.886 | composite z-score [20]: 0.38

CC(C)CON=C1C[C@@H](O)[C@@H](O)[C@@H]2[C@@H]3C(=O)N([C@@H](C)c4ccccc4)C(=O)[C@@H]3CC[C@H]12
composite z-score [1]: 1.54 | z-score [2]: 0.466 (inactive) | z-score [3]: 0.443 (inactive) | z-score [4]: -0.0803 (inactive) | composite z-score [5]: 2.73 | z-score [6]: 0.0955 (inactive) | composite z-score [7]: -0.128 | composite z-score [8]: 1.12 | composite z-score [9]: 1.08 | composite z-score [10]: -0.0146 | composite z-score [11]: 0.43 | composite z-score [12]: -0.325 | composite z-score [13]: -0.565 | z-score [14]: 0.115 (inactive) | composite z-score [15]: 1.07 | composite z-score [16]: 0.778 | composite z-score [17]: 0.39 | composite z-score [18]: 1.24 | composite z-score [19]: 0.76 | composite z-score [20]: -0.204

N#Cc1ccc(NN2C(C(O)c3cccc4ccccc34)C=CC3C(=O)N(c4ccccc4)C(=O)C32)cc1 (stereo not given)
composite z-score [1]: 1.39 | z-score [2]: 0.242 (inactive) | z-score [3]: 2.28 (inactive) | z-score [4]: 1.75 (inactive) | composite z-score [5]: 3.41 | z-score [6]: -0.339 (inactive) | composite z-score [7]: 0.341 | composite z-score [8]: 0.157 | composite z-score [9]: -0.262 | composite z-score [10]: 0.0785 | composite z-score [11]: 0.582 | composite z-score [12]: 0.687 | composite z-score [13]: 1.14 | z-score [14]: 1.27 (inactive) | composite z-score [15]: 0.899 | composite z-score [16]: 0.676 | composite z-score [17]: 0.316 | composite z-score [18]: 0.898 | composite z-score [19]: -0.203 | composite z-score [20]: 0.478

C=CCNC(=O)[C@H]1[C@@H]2C(=O)O[C@@H](c3ccccc3)[C@@H](c3ccccc3)N2[C@@H](c2ccc(O)cc2)[C@]12C(=O)N(C(=O)OCCOC)c1ccc(C#CC3=CCCCC3)cc12
composite z-score [1]: 1.54 | z-score [2]: 0.576 (inactive) | z-score [3]: 0.111 (inactive) | z-score [4]: 1.12 (inactive) | composite z-score [5]: 3.14 | z-score [6]: 0.111 (inactive) | composite z-score [7]: 0.862 | composite z-score [8]: 1.78 | composite z-score [9]: 1 | composite z-score [10]: -0.21 | composite z-score [11]: 1.79 | composite z-score [12]: 0.298 | composite z-score [13]: 0.263 | z-score [14]: -0.75 (inactive) | composite z-score [15]: 0.966 | composite z-score [16]: 1.32 | composite z-score [17]: 0.205 | composite z-score [18]: 0.969 | composite z-score [19]: 0.23 | composite z-score [20]: 1.34

CC(C)CON=C1C[C@@H](O)[C@@H](O)[C@@H]2[C@@H]3C(=O)N(C[C@@H]4CCCO4)C(=O)[C@@H]3CC[C@H]12
composite z-score [1]: 0.976 | z-score [2]: -1.04 (inactive) | z-score [3]: 0.042 (inactive) | z-score [4]: -0.435 (inactive) | composite z-score [5]: 1.39 | z-score [6]: 0.134 (inactive) | composite z-score [7]: -0.234 | composite z-score [8]: 0.468 | composite z-score [9]: 0.668 | composite z-score [10]: -0.0191 | composite z-score [11]: 0.651 | composite z-score [12]: -0.273 | composite z-score [13]: -0.356 | z-score [14]: 0.132 (inactive) | composite z-score [15]: 0.505 | composite z-score [16]: 0.33 | composite z-score [17]: 0.265 | composite z-score [18]: 0.417 | composite z-score [19]: 0.24 | composite z-score [20]: 0.07

[N-]=[N+]=NCc1ccccc1[C@@H]1OC(c2ccc(OCCCO)cc2)=N[C@]1(Cc1ccccc1)C(=O)N1CCOCC1
composite z-score [1]: 1.53 | z-score [2]: -0.655 (inactive) | z-score [3]: -0.42 (inactive) | z-score [4]: 0.303 (inactive) | composite z-score [5]: 3.52 | z-score [6]: 0.986 (inactive) | composite z-score [7]: 0.422 | composite z-score [8]: 0.671 | composite z-score [9]: 1.11 | composite z-score [10]: 0.256 | composite z-score [11]: 1.57 | composite z-score [12]: 1.2 | composite z-score [13]: 0.798 | z-score [14]: -0.962 (inactive) | composite z-score [15]: 1 | composite z-score [16]: 1.29 | composite z-score [17]: 0.0588 | composite z-score [18]: 0.589 | composite z-score [19]: 0.315 | composite z-score [20]: 0.182

COC(=O)[C@H](C)NC(=O)CCC1CC(OC(=O)NCc2cccc3ccccc23)CC2(CCCC(COC(=O)NCC3CCCCC3)O2)O1 (stereo not given in full)
composite z-score [1]: 1.55 | z-score [2]: -0.0166 (inactive) | z-score [3]: 0.633 (inactive) | z-score [4]: -0.825 (inactive) | composite z-score [5]: 3.37 | z-score [6]: -0.639 (inactive) | composite z-score [7]: -0.114 | composite z-score [8]: 0.918 | composite z-score [9]: 1.06 | composite z-score [10]: 0.0278 | composite z-score [11]: 0.534 | composite z-score [12]: -0.0762 | composite z-score [13]: -0.86 | z-score [14]: -0.397 (inactive) | composite z-score [15]: 1.47 | composite z-score [16]: 1.36 | composite z-score [17]: 1.15 | composite z-score [18]: 1.08 | composite z-score [19]: 0.528 | composite z-score [20]: -0.564
